# A selection: hits, their analogues and other compounds. The true share with any hit is near 10%.
# GPT2 inh: GPT2 alanine aminotransferase inhibition; Q8TD30; Recombinant GPT2, coupled pyruvate oxidase/HRP Amplex Red fluorescence; Potency, µM (doses to about 57.7 µM), for inactives: top-dose activity change, negative = inhibition, usual class: inhibitors; 100,000 compounds, 0.25% hits; AID 1671188; also: % is scaled to controls: 0 for no effect and ±100 for the full control effect; nearly all actives have a fitted effect of over 60% in size
#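 Fluorescence of coupled pyruvate oxidase/HRP/Amplex Red system (50uM Amplex, 30 min, dark) reports pyruvate formed by GPT2. Enzyme reaction: 10ng/uL GPT2, 2mM L-alanine, 250uM a-KG, 30 min room temperature, pH 7.5; 50uM AOA control.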
# NIH3T3 tox: NIH 3T3 cell cytotoxicity | 94,000 compounds, 4.3% hits | AID 1345082 | Potency, µM (doses to about 96.7 µM), for the others: at the top dose activity change, negative = cytotoxicity, actives largely listed as inhibitors | NIH 3T3 viability, CellTiter-Glo ATP luminescence, 48-72 h; also: % is scaled to controls: 0 for no effect and ±100 for the full control effect; nearly all actives have a fitted effect of over 55% in size
#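 First NIH 3T3 cells are plated at 400 cells/well; next compound is pinned in; then plates incubate 48 or 72 hr at 37 °C; finally CellTiter-Glo is added and luminescence read after 10 min.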
# hNpr1 antagonist: human Npr1 receptor antagonism | HEK293 hNpr1 GloSensor cGMP, ANP-stimulated luminescence | Potency, µM (series often up to 46.3 µM), for the others: at the highest dose activity change, negative = inhibition, usual class: inhibitors | 76,000 compounds, 1.6% hits | AID 1347048; calls by dose curve; also: % is scaled to controls: 0 for no effect and ±100 for the full control effect; nearly all actives have a fitted effect of over 60% in size
#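 Compound pre-incubated 30 min at room temperature on GloSensor-loaded HEK293 cells stably carrying hNpr1 and the pGS-40F cGMP biosensor. Stimulation uses hNppA at 0.1 nM final; luminescence is taken at baseline and 20 min post-agonist.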
# HEK cytotox: cytotoxic compounds in HEK 293 cells; HEK 293 viability, ATP luminescence (CellTiter-Glo), 48-72 h; Potency, µM (highest dose often 115 µM), for the others: top-dose activity change, negative = cytotoxicity, usual class: inhibitors; 94,000 compounds, 6.6% hits; also: % is scaled to controls: 0 for no effect and ±100 for the full control effect; nearly all actives have a fitted effect of over 60% in size
#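 HEK 293 seeded at 250 cells/well receive compound via pintool. After 48 or 72 hr at 37 degree Celsius, 5% CO2 and 95% humidity, CellTiter-Glo is dispensed and luminescence read following 10 min at room temperature.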
# FLuc inh-1: blocks purified firefly luciferase enzyme activity; P08659; purified P. pyralis luciferase, luminescence, biochemical; Potency, µM (series often up to 115 µM), usual class: inhibitors; 76,000 compounds, 2.5% hits; AID 1347043; also: % is scaled to controls: 0 for no effect and ±100 for the full control effect; nearly all actives have a fitted effect of over 65% in size
# Target sequence (P08659 whole entry, looked up): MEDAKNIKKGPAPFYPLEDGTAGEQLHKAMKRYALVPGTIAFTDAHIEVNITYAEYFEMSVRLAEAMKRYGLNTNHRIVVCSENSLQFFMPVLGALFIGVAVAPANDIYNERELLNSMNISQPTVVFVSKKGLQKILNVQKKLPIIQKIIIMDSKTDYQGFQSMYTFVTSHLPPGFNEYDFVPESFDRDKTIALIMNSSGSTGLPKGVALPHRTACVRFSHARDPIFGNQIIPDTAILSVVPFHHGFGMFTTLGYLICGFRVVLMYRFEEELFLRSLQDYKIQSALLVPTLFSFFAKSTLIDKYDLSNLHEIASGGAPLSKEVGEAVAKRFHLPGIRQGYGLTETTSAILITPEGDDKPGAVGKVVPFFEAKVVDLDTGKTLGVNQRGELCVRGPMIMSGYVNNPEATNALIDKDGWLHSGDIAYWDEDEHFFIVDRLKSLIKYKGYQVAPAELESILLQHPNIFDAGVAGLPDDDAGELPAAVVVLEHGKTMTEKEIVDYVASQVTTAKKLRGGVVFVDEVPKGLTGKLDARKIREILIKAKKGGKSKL
#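 Cell-free enzyme assay, 10nM P. pyralis luciferase, luciferin and ATP each at 10uM. Inhibition profiled over a 6-point titration, read as luminescence.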
# FLuc SDR no ATP: binders stabilizing firefly luciferase, without ATP. Purified FLuc-C-HiBiT, Nano-Glo HiBiT luminescence, no ATP. shares compounds with FLuc inh-1. 1,300 compounds, 7.8% hits. Potency, µM (top dose mostly 32.7 µM), for inactives: top-dose activation (signal gain), hits mostly activators; also: nearly all actives have a fitted effect of over 55% in size
# FLuc SDR ATP: firefly luciferase binding stabilization, ATP added; shares compounds with FLuc inh-1; purified FLuc-C-HiBiT + ATP, HiBiT complementation luminescence; Potency, µM (doses to about 32.7 µM), without a hit: at the top dose activation (gain of signal), hits mostly activators; 1,300 compounds, 8.7% hits;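 also: signal reports ligand binding via conformational change of the enzyme rather than luciferase catalysis; % of control where 0% means no effect; nearly all actives have a fitted effect of over 55% in size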
# FLuc inh-2: blocks firefly luciferase enzymatic activity; 1,300 compounds, 42% hits; shares compounds with FLuc inh-1; Potency, µM (top dose mostly 32.7 µM), for inactives: at the highest dose activity change, negative = inhibition, actives largely listed as inhibitors; purified FLuc-C-HiBiT enzyme, luciferin luminescence; AID 1963320; also: % is scaled to controls: 0 for no effect and ±100 for the full control effect; nearly all actives have a fitted effect of over 70% in size
# Npr1 antag conf: hNpr1 antagonism, confirmation assay. shares compounds with hNpr1 antagonist. HEK293 hNpr1 cGMP GloSensor luminescence, ANP-stimulated. Potency, µM (top dose mostly 57.6 µM), without a hit: at the top dose activity change, negative = inhibition, actives largely listed as inhibitors. 1,400 compounds, 76% hits. AID 1347044; calls by dose curve; also: nearly all actives have a fitted effect of over 70% in size
# NPR2 antag: selectivity test of Npr1 antagonists against human Npr2 | shares compounds with hNpr1 antagonist | HEK293 hNpr2 GloSensor cGMP luminescence, CNP-stimulated | Potency, µM (titrated, usually from 57.6 µM), for the others: at the highest dose activity change, negative = inhibition, usual class: inhibitors | 1,400 compounds, 67% hits; calls by dose curve; also: nearly all actives have a fitted effect of over 70% in size
# FLuc counter: counter-screen for Npr1 antagonists: firefly luciferase inhibitors; shares compounds with hNpr1 antagonist; purified FLuc enzyme, luminescence, Km substrate; Potency, µM (titrated, usually from 57.6 µM), for inactives: at the top dose activity change, negative = inhibition, hits mostly inhibitors; 1,400 compounds, 0.7% hits; also: series mostly up to about 58 µM; 0% is about no effect
# GloSensor cGMP: counter-screen for Npr1 antagonists: GloSensor control cell line | AID 1347051 | HEK293 GloSensor cGMP, SNP-stimulated, luminescence | Potency, µM (doses to about 57.6 µM), for the others: at the top dose activity change, negative = inhibition, actives largely listed as inhibitors | 1,400 compounds, 69% hits | shares compounds with hNpr1 antagonist; calls by dose curve; also: % is scaled to controls: 0 for no effect and ±100 for the full control effect; nearly all actives have a fitted effect of over 70% in size
# Numbers without * were called inactive; i = inactive; ? = inconclusive; nt = no result shown; [ ] = dose if it differs, or a comment. Unless noted, calls follow the shape of the dose curve; as a rule, active = well fitted curve in the direction sought with a large enough effect; inconclusive = small, poorly fitted or top-dose-only effect, or another doubt; inactive = no such curve, though single readings can be large; an effect the other way counts as inactive or inconclusive. Potency is read from the fitted curve at half-maximal effect.
SMILES,GPT2 inh,NIH3T3 tox,hNpr1 antagonist,HEK cytotox,FLuc inh-1,others
COc1cc2c(cc1OCc1ccccc1)N(C(=O)c1ccn(C)n1)CC21CCN(C)CC1,-15%,?,3%,-21%,i,
COc1ccc(-c2cc([C@H]3CN4CC[C@H]3C[C@@H]4CNC(=O)COc3ccccc3)n(C)n2)cc1,i,?,-26%,?,i,
c1nc(N2C[C@@H](c3ccc4c(c3)OCO4)[C@@H]3[C@H]2C2CCN3CC2)c2[nH]cnc2n1,0%,-10%,0%,-6%,i,FLuc SDR no ATP=13%;FLuc SDR ATP=10%;FLuc inh-2=3%
CN1Cc2ccccc2-n2ccnc2C12CCN(C(=O)C1(c3ccccc3)CC1)CC2,-3%,-5%,?,?,i,Npr1 antag conf=?;NPR2 antag=?;FLuc counter=-1%;GloSensor cGMP=14%
CC[C@H]1CN2CC[C@H]1C[C@@H]2CN(Cc1ccc(SC)cc1)Cc1ccc(SC)cc1,-3%[88.5 µM],10µM*,-14%[70.6 µM],7.1µM*,i,
COc1ccc(-c2cc([C@H]3CN4CC[C@H]3C[C@@H]4COC(=O)Nc3ccccc3)n(C)n2)cc1,i,20µM*,-6%,?,i,
CC(C)CC(=O)N1[C@H]2CC[C@@H]1c1cnc(-c3ccc(F)cc3)nc1C2,-4%,?,13µM*,20µM*,i,Npr1 antag conf=24µM*;NPR2 antag=24µM*;FLuc counter=3%;GloSensor cGMP=19µM*
N#Cc1ccccc1S(=O)(=O)N1C[C@@H]2C[C@H](C1)c1c(-c3ccccc3F)ccc(=O)n1C2,-27%,-14%,-11%,-9%,i,
CN(Cc1ccccc1)Cc1cn(C[C@H]2C[C@@H]3CCN2C[C@@H]3C(=O)Nc2ccccc2)nn1,i,?,0%,?,i,
CSc1cccc(NC(=O)NC[C@H]2C[C@@H]3CCN2C[C@@H]3CN(C)Cc2ccccc2)c1,1%,22µM*,-1%,28µM*,i,
O=C(C1CCCC1)N1[C@H]2CC[C@@H]1c1cnc(-c3ccc(F)cc3)nc1C2,i,-11%,10µM*,16µM*,i,Npr1 antag conf=8.6µM*;NPR2 antag=12µM*;FLuc counter=-1%;GloSensor cGMP=8.6µM*
CC(C)C(=O)N1[C@H]2CC[C@@H]1c1cnc(-c3ccc(F)cc3)nc1C2,-3%,-28%,22µM*,?,i,Npr1 antag conf=19µM*;NPR2 antag=22µM*;FLuc counter=1%;GloSensor cGMP=19µM*
Cc1cccc(CC(=O)N2CCN(Cc3ccc(=O)n(C)c3)CC2)c1,i,-3%,-12%,-12%,i,
CCN1C[C@]2(COC)[C@H](O)C[C@H](OC)[C@]34[C@@H]5C[C@]6(O)[C@H](OC(=O)c7ccccc7)[C@@H]5[C@@](O)([C@H]([C@H](OC)[C@H]23)[C@@H]14)[C@@H](O)[C@@H]6OC,-7%[27.3 µM],nt,nt,nt,nt,
COCC(=O)NC[C@H]1C[C@@H]2CCN1C[C@@H]2c1cc(C2CCCCC2)nn1C,-16%[88.5 µM],-11%[174 µM],-2%[70.6 µM],0%[172 µM],i,
CCn1nccc1C(=O)N1[C@H]2CC[C@@H]1c1cnc(-c3ccc(F)cc3)nc1C2,i,?,6.3µM*,?,i,Npr1 antag conf=11µM*;NPR2 antag=12µM*;FLuc counter=2%;GloSensor cGMP=11µM*
COc1ccc(CC(=O)N2CCC3(CC2)c2nccn2-c2ccccc2CN3C)cc1,-7%,?,?,-7%,i,Npr1 antag conf=?;NPR2 antag=?;FLuc counter=1%;GloSensor cGMP=0%
CC(C)(C)CC(=O)N1C[C@@H]2C[C@H](C1)c1ccc(NC(=O)Nc3cccc(F)c3)c(=O)n1C2,?,?,5%,?,14µM*,FLuc SDR no ATP=14%;FLuc SDR ATP=8%;FLuc inh-2=-15%
Cc1cc(-c2cc3c(cn2)CN(CC(C)C)CCN3)ccn1,-3%[88.5 µM],?,1%[70.6 µM],?,4.5µM*,FLuc SDR no ATP=?;FLuc SDR ATP=17%[49.3 µM];FLuc inh-2=16µM*
COc1ccccc1-c1cc([C@H]2CN3CC[C@H]2C[C@@H]3CNC(=O)CCC(=O)O)nc(C)n1,i,-10%,-1%,-8%,i,
C#CCN(C)C[C@H]1CN2CC[C@H]1C[C@@H]2CNC(=O)Nc1ccccc1,1%[88.5 µM],-6%[174 µM],7%[70.6 µM],0%[172 µM],?,
CS(=O)(=O)NC[C@H]1C[C@@H]2CCN1C[C@@H]2CN1CCc2ccccc2C1,2%[88.5 µM],-22%[174 µM],8%[70.6 µM],-21%[172 µM],i,
Cc1ccc(C(=O)NC[C@H]2C[C@@H]3CCN2C[C@@H]3c2cc(-c3ccccc3)nn2C)cc1,i,?,5%[70.6 µM],?,i,
Cc1ccccc1Cn1cccc(C(=O)Nc2nc3ccccc3s2)c1=O,nt,nt,nt,nt,nt,FLuc SDR no ATP=?;FLuc SDR ATP=?;FLuc inh-2=0.88µM*
COc1cccc(Nc2cc3c(cn2)CN(C)CCN3)c1,3%[88.5 µM],?,-18%[70.6 µM],?,4.5µM*,FLuc SDR no ATP=20%[65.7 µM];FLuc SDR ATP=15%[65.7 µM];FLuc inh-2=23µM*
O=C(NC1CC1)[C@H]1CN2CCC1C[C@@H]2Cn1cc(C2(O)CCCCC2)nn1 (some centres not stated),-5%[88.5 µM],-4%[174 µM],5%[70.6 µM],3%[172 µM],i,
Cc1nc(-c2ccco2)cc([C@H]2CN3CC[C@H]2C[C@@H]3CNC(=O)C(C)(C)C)n1,i,-19%[174 µM],0%[70.6 µM],-17%[172 µM],i,
COc1ccc(-c2cc([C@H]3CN4CC[C@H]3C[C@@H]4CNCc3ccccn3)n(C)n2)cc1,i,?,0%[70.6 µM],-10%[172 µM],i,

# Screening results from PubChem.
